From PubChem BioAssay AID651965 (National Center for Advancing Translational Sciences (NCATS), 2013)
In all, about 340,000 compounds went through this assay and about 6,400 (1.9%) were called active. Another 4% or so got no clear call; they are omitted. The list comes from a sample in which actives are over-represented; it also holds similar structures and randomly drawn compounds. A number with no mark means an inactive call. Calls come from the whole dose curve; as a rule, active = well fitted falling curve with a large enough effect; inconclusive = small, poorly fitted or top-dose-only effect; inactive = no such curve, though single readings can be large or run the other way.

Target: ATP-dependent Clp protease proteolytic subunit (Bacillus subtilis (strain 168)) (UniProt P80244)
Sequence (P80244 whole entry, looked up): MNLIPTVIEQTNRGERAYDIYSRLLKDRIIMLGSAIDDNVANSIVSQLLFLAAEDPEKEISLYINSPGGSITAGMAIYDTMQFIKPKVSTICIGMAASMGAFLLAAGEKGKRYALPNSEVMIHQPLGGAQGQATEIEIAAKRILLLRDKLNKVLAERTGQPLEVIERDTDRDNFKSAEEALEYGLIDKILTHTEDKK
Assay: qHTS Assay for Activators of ClpP; note: the source files actives as falling curves though it sought activators and does not explain the sign; nearly all actives have a fitted effect of over 65% in size
Settings: purified B. subtilis ClpP, FRET peptide cleavage, 20 min; series mostly up to 57.5 µM; activity change, negative = active: at the top concentration
Summary of the method: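 FRET quenching reversal measured ClpP activation: 10 microg/mL B. subtilis ClpP at pH 8 with the FRET-FV decapeptide, read at 430 nm after 320 nm excitation. The 20-min minus 0-min signal was scaled between DMSO/no-enzyme wells and ADEP (5.8 microM final).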
Potency is the fitted concentration of half-maximal effect.

Structure (SMILES)	activity change, negative = active	Potency
C=C1C(=O)OC2C1CCC(C)=CCCC1(C)OC21 (centres undefined)	-0.985%	
Cc1ccc(-c2ccc(CN3C(C(C)C)C(=O)N(Cc4cn(CCC5OCCO5)nn4)CCS3(=O)=O)cc2)cc1 (centres undefined)	-0.425%	
O=c1[nH]cnc2c1c(-c1ccccc1)cn2-c1ccc(F)cc1	-3.07%	
CCCCC(=O)N(C)c1c(CC)nc2c(OCc3ccc(S(C)(=O)=O)cc3)cccn12	-1.17%	
CCCCn1nnnc1C1(C)CCC(=O)N1Cc1ccc(OC)c(OC)c1 (centres undefined)	0.575%	
O=S(=O)(NCCc1ccc(Cl)cc1)c1cccs1	1.05%	
COc1ccc2c(C)c(CCC(=O)NCc3ccc(OC)c(OC)c3)c(=O)oc2c1	4.37%	
Oc1ccc(Br)cc1C1C=C(c2ccc3c(c2)OCO3)NC(c2ccc(Cl)cc2)N1 (centres undefined)	0.41%	
COc1ccc(C(=O)Nc2ccccc2C(=O)N2CCN(c3ccccc3)CC2)cc1	-1.35%	
CCOc1ccc(C2=CC(c3ccccc3)n3ncnc3N2)cc1 (centres undefined)	4.25%	
CCN(Cc1ccncc1)C(=S)Nc1ccccc1C	-1.5%	
COCCNC(=O)CSc1nc(-c2ccccc2)[nH]c1-c1ccc(C)cc1		31.6 µM (active)
C=C1C(=O)[C@]23C[C@H]1CCC2[C@@]1(C)C(C[C@@H]3O)[C@](C)(C(=O)O)CC[C@@H]1O (some centres undefined)	0.0201%	
C[C@H]1CN([C@@H](C)CO)C(=O)CCCn2nncc2CO[C@@H]1CN(C)Cc1ccc(Oc2ccccc2)cc1	-1.47%	
COc1ccccc1NC(=O)CN1CCN(S(=O)(=O)c2ccc(Br)cc2)CC1	-12.3%	
COc1ccc2nc(C)cc(Nc3cccc(C(=O)O)c3)c2c1	1.33%	
CCc1nc2ccc(C(=O)N3CCC(O)(Cc4ccccc4)CC3)cn2c1N(C)C(=O)Cc1ccccc1	-3.8%	
Cc1cc([N+](=O)[O-])ccc1NC(=O)C1CCCO1 (centres undefined)	-13.9%	
O=C(Nc1cccc(S(=O)(=O)N2CCOCC2)c1)C12CC3CC(CC(C3)C1)C2		31.6 µM (active)
Cc1ccc(-c2cnc(NC(=O)CCC(=O)N(C)Cc3ccccc3)n2C)cc1	-6.71%	
Cc1sc2c(c1C)c(=O)n(-c1ccccc1)c(=O)n2CC(=O)NCC1CCCO1 (centres undefined)	1.34%	
CCOC(=O)C1=C(C)c2ccccc2OC1(C)C(=O)OCC (centres undefined)	1.75%	
COc1ccc(-c2cc(-c3ccc(F)cc3)nc3c2COc2ccccc2-3)cc1	4.12%	
Cc1nn(Cc2ccccc2)c(C)c1C(=O)NCCCN1CCCC1=O	0.973%	
OC(CBr)C[n+]1cccc2cc(Br)ccc21 (centres undefined)	-16.9%	

Structure (SMILES)	activity change, negative = active	Potency
O=C(NCc1ccco1)c1cnn2c(C(F)(F)F)cc(-c3ccco3)nc12	-13.7%	
CCOC(=O)C1=CC[C@@H](c2ccccc2)N(S(=O)(=O)c2ccc(C)cc2)[C@H]1c1cccc(OC)c1	-0.37%	
Cc1cc(NC(=O)Cn2nc(C(F)(F)F)c3c2CCCC3)no1		28.2 µM (active)
Cc1ccc(-n2nc(C)c(/C=N/NC(=O)c3cccs3)c2Cl)cc1	5.26%	
O=C1NCC(Nc2ccccc2)C(=O)N1 (centres undefined)		12.6 µM (active)
CCN1CCCC1CNC(=O)c1cc2cc(OC)c(OC)cc2[nH]1 (centres undefined)	3.65%	
Cc1occc1C(=O)Nc1cccc(S(=O)(=O)N2CCOCC2)c1	1.54%	
CCOc1ccccc1Nc1ccc(C(=O)O)cc1[N+](=O)[O-]	-0.992%	
Cc1ccc(S(=O)(=O)N2CC3C(=O)C[C@@H](c4ccccc4Cl)N(S(=O)(=O)c4ccc(C)cc4)C3CC2c2ccccc2)cc1 (some centres undefined)	0.552%	
CCCCOCCCNC(=O)C[C@@H]1C[C@@]2(C(=O)OC)CCCCC=C2N(CCC2=CCCCC2)C1=O	1.12%	
CCCC1OC23CCCCC2C(C#N)(C#N)C1(C#N)C(=N)O3 (centres undefined)		20 µM (active)
c1ccc(CCc2ccccn2)cc1	-10.1%	
COc1ccc(N2c3ccccc3CN(Cc3ccccc3)[C@@H](C)[C@H]2Cc2ccc(-c3ccccc3)cc2)cc1	-15.5%	
COc1cccc(-c2ccc3c(c2)N(Cc2ccccc2OC)C(=O)C(C)S3)c1 (centres undefined)	-0.0272%	
COc1ccc(C(O)c2nc(-c3ccc4c(c3)OCO4)cs2)cc1 (centres undefined)	0.0628%	
c1ccc2[nH]c(-c3nc4ccccc4[nH]3)nc2c1		7.08 µM (active)
CCN(CC)CCn1c(N)c(S(=O)(=O)c2ccccc2)c2nc3ccccc3nc21	3.65%	
Cc1cc(N2CCN(S(=O)(=O)c3ccc(C)c(C)c3)CC2)c2ccccc2n1	-5.15%	
Cc1nn(-c2ncc(C(F)(F)F)cc2Cl)c(=O)n1-c1ccccc1	-3.4%	
CCOC(=O)c1ccc(NC(=O)c2cc(=O)[nH]c3ccccc23)cc1	-7.27%	
CCc1nc2ccc(C(=O)N(C)Cc3ccco3)cn2c1N(C)C(=O)Cc1ccccc1	-2.03%	
COc1cc(Cn2c3ccc(NC(=O)CC(C)c4ccccc4)cc3c(=O)n2C)ccc1F (centres undefined)		inactive
CCN1CCN(C(=O)c2cc3cc4ccc(OC)cc4nc3s2)CC1		25.1 µM (active)
CCCCc1ccc(S(=O)(=O)NC(=O)C2(C)CCN2C(=O)c2ccccc2)cc1 (centres undefined)	-2.77%	
